Measured values taken from PubChem BioAssay (NCATS).
Records with an inconclusive call do not appear. Values without a mark were called inactive. Calls come from the whole dose curve; as a rule, active = well fitted inhibition curve with a large enough effect; inconclusive = small, poorly fitted or top-dose-only effect; inactive = flat fitted curve, though single readings scatter.

Each molecule was assayed against Calcium and integrin-binding protein 1 (Homo sapiens) (UniProt Q99828) (assay: Primary qHTS for Identification of Calcium Integrin Binding Protein 1 (CIB1) Competitor (AID 1508620;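 note: GST tagged CIB1 binding a fluorescein labelled alphaIIb integrin peptide tracer; top concentration of the series differs between compounds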)). Details: CIB1-GST / FITC-alphaIIb peptide fluorescence polarization; series mostly up to 57.7 µM; activity change, negative = inhibition: at the top concentration.
Sequence of Calcium and integrin-binding protein 1 (Homo sapiens) (Q99828 whole entry, looked up): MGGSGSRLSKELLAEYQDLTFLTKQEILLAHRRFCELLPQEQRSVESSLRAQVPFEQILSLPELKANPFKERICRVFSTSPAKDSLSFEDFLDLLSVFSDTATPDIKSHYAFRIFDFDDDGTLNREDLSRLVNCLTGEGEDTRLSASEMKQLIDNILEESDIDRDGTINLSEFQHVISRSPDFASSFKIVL
Outline: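 CIB1-GST (1 uM final) and compound incubated 15 min at room temperature before adding FITC-alphaIIb peptide tracer (100 nM final). Competition for binding read by fluorescence polarization (ex 480, em 540) after another 15 min at room temperature.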
% is set by controls: 0 for no effect and ±100 for the full control effect.

Row | Compound | activity change, negative = inhibition
1 | CCC[C@@H]1C[C@@H](C(=O)N[C@H](C(C)Cl)[C@H]2O[C@H](SC)[C@H](O)[C@@H](O)[C@H]2O)N(C)C1 (stereo not given in full) | 0.966% [at 114 µM]
2 | CCC1CC2C(C)=CC3CCCCC3C2(C)C2(OC(=O)C(C)(O)OC2=O)O1 (stereo not given) | -1.08%
3 | CC1(C)CCC(C)(C)c2cc([C@@H](O)C(=O)Nc3ccc(C(=O)O)cc3F)ccc21 | -1.07% [at 114 µM]
4 | COc1cc(CCc2ccccc2)c(C(=O)O)c2c1CC(C(C)(C)O)O2 (stereo not given) | -3.57%
5 | C[C@@H]1C[C@H](O[C@@H]2O[C@H](CO[C@@H]3OC[C@](O)(CO)[C@H]3O)[C@@H](O)[C@H](O)[C@H]2O)CC(C)(C)[C@H]1/C=C/[C@@H](C)O | -0.584%
6 | COc1cc(/C=C/C(=O)OC(C)(C)C(OC2OC(CO)C(O)C(O)C2O)C(=O)OCc2ccc(OC3OC(CO)C(O)C(O)C3O)cc2)ccc1O (stereo not given) | -2.54% [at 30.2 µM]
7 | Cc1c(N2C(=O)c3ccc(C(=O)O)cc3C2=O)c(=O)n(-c2ccccc2)n1C | -0.813% [at 114 µM]
8 | C=C1CCC2C(C)(CO[C@@H]3O[C@H](CO)[C@@H](O)[C@H](O)[C@H]3O)C(O)CCC2(C)C1C(=O)CC1=CCOC1=O (stereo not given in full) | 0.0919%
9 | C[C@H](NCc1ccc(OCc2ccccc2F)cc1)C(N)=O | -4.88% [at 114 µM]
10 | O=C(O)C[C@H]1CCC(=O)[C@@H]1C/C=C\CCOC1OC(CO)C(O)C(O)C1O (stereo not given in full) | -3.58%
11 | C[C@@H]1O[C@@H](O[C@H]2[C@H](O[C@H]3[C@H](O[C@H]4CC[C@@]5(C)C(CC[C@]6(C)C5CC=C5[C@@H]7CC(C)(C(=O)O)C[C@@H](O)[C@]7(C)CC[C@]56C)[C@@]4(C)CO)O[C@H](C(=O)O)[C@@H](O)[C@@H]3O)O[C@H](CO)[C@H](O)[C@@H]2O)[C@H](O)[C@H](O)[C@H]1O (stereo not given in full) | -1.51% [at 30.2 µM]
12 | CC(=O)Oc1cc2c(s1)CCN([C@H](C(=O)C1CC1)c1ccccc1F)C2 | -1% [at 114 µM]
13 | C=C1C2=CC(O)C(C)C1(C)CC/C(C)=C/CCC1(C)OC1C2=O (stereo not given) | 3.11%
14 | COc1ccc2c(c1O)OC[C@H]1c3ccc(O)cc3O[C@@H]21 | -1.08% [at 114 µM]
15 | C/C=C/C=C/C=C/C(=O)O[C@@H]1[C@@H](OC)C2=C(C(=O)N(C(C)C(=O)O)C2)[C@@]2(C)CCCC(C)(C)[C@H]12 (stereo not given in full) | 0.665%
